Assay results taken from PubChem BioAssay AID1117292 (Broad Institute, 2014).
Results with a measured potency or affinity are listed apart. Records with an inconclusive call do not appear. The source made the active and inactive calls.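 The calls were made as follows: active = compound whose fitted half-maximal dose for signal loss lies within twice the top dose in every replicate test; inconclusive = tests disagree, or flat partial signal loss or poor fit; inactive = every test inactive, flat, rising or too weak.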

Biological target: Endoplasmic reticulum aminopeptidase 1 (Homo sapiens) (UniProt Q9NZ08)
Test: ERAP1 enzyme inhibitors, dose response, biochemical, fluorescence plate reader, dry powder (AID 1117292)
Conditions: purified ERAP1, Leu-AMC fluorescence, 60 min; series mostly up to 50 µM; activity change, negative = inhibition: at the top concentration

Endoplasmic reticulum aminopeptidase 1 (Homo sapiens), sequence (Q9NZ08 whole entry, looked up): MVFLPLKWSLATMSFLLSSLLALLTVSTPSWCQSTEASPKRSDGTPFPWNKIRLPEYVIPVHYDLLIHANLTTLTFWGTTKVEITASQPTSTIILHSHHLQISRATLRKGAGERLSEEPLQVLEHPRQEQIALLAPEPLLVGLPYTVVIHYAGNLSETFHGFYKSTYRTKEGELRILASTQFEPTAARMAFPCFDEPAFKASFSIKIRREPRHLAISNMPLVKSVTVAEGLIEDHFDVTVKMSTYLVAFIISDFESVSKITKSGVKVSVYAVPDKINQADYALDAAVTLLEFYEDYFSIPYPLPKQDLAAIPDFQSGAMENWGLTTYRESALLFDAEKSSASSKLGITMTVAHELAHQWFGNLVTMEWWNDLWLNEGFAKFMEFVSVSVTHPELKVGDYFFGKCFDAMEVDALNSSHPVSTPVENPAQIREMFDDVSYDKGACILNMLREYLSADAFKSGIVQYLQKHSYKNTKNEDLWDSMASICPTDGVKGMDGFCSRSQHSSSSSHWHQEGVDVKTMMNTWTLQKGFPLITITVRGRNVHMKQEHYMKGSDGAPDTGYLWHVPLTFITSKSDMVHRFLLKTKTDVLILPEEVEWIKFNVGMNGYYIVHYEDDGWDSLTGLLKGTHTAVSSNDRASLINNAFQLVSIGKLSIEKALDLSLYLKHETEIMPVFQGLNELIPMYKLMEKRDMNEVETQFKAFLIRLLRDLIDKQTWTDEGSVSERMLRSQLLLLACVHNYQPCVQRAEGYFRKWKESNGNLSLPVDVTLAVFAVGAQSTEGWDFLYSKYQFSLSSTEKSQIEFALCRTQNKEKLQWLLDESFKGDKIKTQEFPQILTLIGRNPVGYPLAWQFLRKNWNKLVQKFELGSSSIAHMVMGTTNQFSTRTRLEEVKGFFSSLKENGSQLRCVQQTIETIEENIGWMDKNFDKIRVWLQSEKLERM

Activity change, negative = inhibition, inactive:
Cn1cnc(S(=O)(=O)Nc2cc(C(F)(F)F)ccc2N2CCCCC2)c1 13.7%
CC(=O)N1CCN(C(=O)C2(NC(=O)Nc3ccc(C(F)(F)F)cc3)CCCCC2)CC1 7.13%
COc1ccc(C(=O)Nc2cc(F)ccc2N2CCCCC2)cc1S(=O)(=O)O 25%
CC(=O)N1CCN(C(=O)C2(NC(=O)Nc3ccccc3C(F)(F)F)CCCCC2)CC1 24.9%
O=S(=O)(Nc1cc(C(F)(F)F)ccc1N1CCCCC1)c1ccc(-c2ccccc2)cc1 12.5%

outcome, inactive:
CC(=O)N1CCN(C(=O)C2(NC(=O)Nc3ccccc3F)CCCCC2)CC1
